# In the library only some 0.9% were active in any assay of this set; here they are far more common.
# BLM inh: qHTS Assay for Inhibitors of Bloom's syndrome helicase (BLM); recombinant BLM DNA unwinding, fluorescence dequenching; 350,000 compounds, 0.2% hits; Potency, µM (series often up to 56.1 µM), for the others: at the highest dose activity change, negative = inhibition, usual class: inhibitors;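 note: plate controls were vehicle for no effect and no enzyme for full effect; nearly all actives have a fitted effect of over 35% in size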
# Target sequence (P54132 whole entry, looked up): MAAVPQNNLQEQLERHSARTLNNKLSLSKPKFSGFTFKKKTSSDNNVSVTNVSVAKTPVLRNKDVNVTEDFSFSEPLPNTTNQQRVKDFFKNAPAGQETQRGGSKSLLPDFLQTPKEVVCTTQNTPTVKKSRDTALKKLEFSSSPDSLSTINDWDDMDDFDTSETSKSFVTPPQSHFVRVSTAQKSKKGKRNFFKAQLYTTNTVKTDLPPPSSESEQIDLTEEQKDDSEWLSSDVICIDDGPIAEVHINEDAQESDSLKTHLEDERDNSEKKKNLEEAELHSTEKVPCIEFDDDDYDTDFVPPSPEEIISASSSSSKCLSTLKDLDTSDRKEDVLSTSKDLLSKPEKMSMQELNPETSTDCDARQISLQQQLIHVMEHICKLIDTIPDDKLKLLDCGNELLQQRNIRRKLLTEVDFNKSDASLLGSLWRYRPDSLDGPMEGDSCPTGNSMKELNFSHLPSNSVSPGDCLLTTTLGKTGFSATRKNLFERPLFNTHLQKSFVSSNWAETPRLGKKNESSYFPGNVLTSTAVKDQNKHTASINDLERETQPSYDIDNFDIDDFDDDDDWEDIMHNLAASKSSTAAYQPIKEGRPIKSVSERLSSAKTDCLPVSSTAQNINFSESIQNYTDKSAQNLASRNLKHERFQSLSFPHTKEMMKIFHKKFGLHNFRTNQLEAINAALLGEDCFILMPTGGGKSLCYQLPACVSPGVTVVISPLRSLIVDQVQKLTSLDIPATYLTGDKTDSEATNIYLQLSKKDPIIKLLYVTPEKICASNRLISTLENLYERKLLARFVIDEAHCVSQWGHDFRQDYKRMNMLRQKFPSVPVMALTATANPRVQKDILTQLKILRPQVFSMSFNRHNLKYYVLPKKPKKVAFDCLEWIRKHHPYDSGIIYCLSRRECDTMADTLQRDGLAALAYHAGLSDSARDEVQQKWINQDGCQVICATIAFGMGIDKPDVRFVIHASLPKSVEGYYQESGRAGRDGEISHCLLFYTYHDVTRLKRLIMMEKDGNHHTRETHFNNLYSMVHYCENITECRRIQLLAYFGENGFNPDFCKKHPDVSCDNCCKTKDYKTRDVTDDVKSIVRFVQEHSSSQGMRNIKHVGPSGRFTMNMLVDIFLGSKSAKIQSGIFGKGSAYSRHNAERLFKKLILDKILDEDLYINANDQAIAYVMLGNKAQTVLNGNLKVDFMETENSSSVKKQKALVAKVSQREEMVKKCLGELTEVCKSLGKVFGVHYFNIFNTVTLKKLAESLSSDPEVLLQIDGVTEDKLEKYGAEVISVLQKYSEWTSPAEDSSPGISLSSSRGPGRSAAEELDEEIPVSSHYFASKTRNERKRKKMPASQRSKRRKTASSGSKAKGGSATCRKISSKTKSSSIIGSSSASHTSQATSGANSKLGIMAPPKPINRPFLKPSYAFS
# TDP1 block: qHTS Assay for Inhibitors of Tyrosyl-DNA Phosphodiesterase (TDP1); recombinant TDP1, AlphaScreen DNA substrate cleavage; Potency, µM (top dose mostly 130 µM), without a hit: at the highest dose activity change, negative = inhibition, usual class: inhibitors; 350,000 compounds, 0.28% hits; note: nearly all actives have a fitted effect of over 40% in size
#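 Here, a 5' biotin and 3' phosphotyrosine-FITC DNA oligonucleotide reports Tdp1 activity: intact substrate bridges AlphaScreen beads, while cleavage leaves a 3' phosphate and drops signal. All incubations at room temperature.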
# KAT2A inh: qHTS Assay for Inhibitors of GCN5L2. AID 504327, 2011. Potency, µM (titrated, usually from 58.9 µM), without a hit: top-dose activity change, negative = inhibition, most hits filed as inhibitors. GCN5L2 HAT assay, ThioGlo1 CoA-SH fluorescence. Histone acetyltransferase KAT2A (Homo sapiens), Q92830. 390,000 compounds, 0.21% hits
#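 Free CoA generated was detected with ThioGlo1 (50uM) fluorescence at Ex340nm/Em540nm, read immediately and after 20 min at room temperature. Enzyme, 20 nM in HEPES pH 7.5 buffer, saw compounds 15 min before adding 75uM H3(1-25) peptide and 70uM acetyl-CoA.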
# Lamin A splicing: qHTS Assay for Modulators of Lamin A Splicing; Potency, µM (highest dose often 46.1 µM), inactives show at the highest dose ratio change, negative = inhibition, actives largely listed as inhibitors; 200,000 compounds, 0.01% hits; HeLa LMNA splicing GFP/RFP minigene ratio, 48 h; AID 1487, 2009; active = well fitted inhibition curve with a large enough effect in the signal ratio, with a control signal flat, not every such curve was filed as active; inconclusive = small, poorly fitted or top-dose-only effect, or effect the other way, or a change in a side signal; the % refers to the signal ratio
#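 S3 HeLa cells stably expressing lamin A-EGFP splicing minigene plus DsRed2, 600 cells/well, 48 h compound exposure at 37C. Laser-scanning cytometry; analysed as GFP (500-530 nm)/RFP (575-640 nm) total intensity ratio; 0.5% DMSO vehicle.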
# APE1 inh: qHTS Assay for Inhibitors of the Human Apurinic/apyrimidinic Endonuclease 1 (APE1) | Potency, µM (highest dose often 65.8 µM), inactives show top-dose activity change, negative = inhibition, most hits filed as inhibitors | DNA repair nuclease/redox regulator APEX1 (Homo sapiens), P27695 | 350,000 compounds, 0.35% hits | recombinant APE1, TAMRA/BHQ-2 abasic DNA cleavage fluorescence | AID 2517, 2012;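 note: plate controls were vehicle for no effect and reference inhibitor for full effect; nearly all actives have a fitted effect of over 55% in size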
#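 Enzyme (0.75 nM final) and test compound are incubated 15 min at room temperature before adding 50 nM quenched THF abasic-site duplex. Cleavage dequenches TAMRA, followed at 525/598 nm over three reads one minute apart.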
# RECQ1 helicase: qHTS Assay for Inhibitors of RecQ-Like Dna Helicase 1 (RECQ1); ATP-dependent DNA helicase Q1 (Homo sapiens), P46063; Potency, µM (highest dose often 57.3 µM), for the others: top-dose activity, negative = inhibition, hits mostly inhibitors; AID 2549, 2010; RECQ1 DNA unwinding, red fluorescence kinetic read; 240,000 compounds, 0.54% hits;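 note: plate controls were vehicle for no effect and no enzyme for full effect; nearly all actives have a fitted effect of over 30% in size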
#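 50 nM RECQ1T1 preincubated 15 min with compound in Tris pH 8.0 buffer with MgCl2, DTT, Tween-20 and 2.5 ug/ml poly(dI-dC); started with 200 nM TAMRA/BHQ-2 forked duplex and 2 mM ATP. Unwinding read as fluorescence (525/598 nm), two reads 2 h apart.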
# * hit, by the source's call; i = inactive; ? = inconclusive; / = not tested or not shown; [ ] = another dose, or the depositor's remark. Unless noted, calls come from the whole dose curve; as a rule, active = well fitted curve in the direction sought with a large enough effect; inconclusive = small, poorly fitted or top-dose-only effect, or another doubt; inactive = no such curve, though single readings can be large; an effect the other way counts as inactive or inconclusive. Unless noted, % is set by controls: 0 for no effect and ±100 for the full control effect; potency is the fitted concentration of half-maximal effect.
SMILES,BLM inh,TDP1 block,KAT2A inh,Lamin A splicing,APE1 inh,RECQ1 helicase
O=C(O)C1OC(Oc2c(-c3ccc(O)c(O)c3)oc3cc(O)cc(O)c3c2=O)C(O)C(O)C1O (configuration not stated),1%,-14%,-8%,?,7.1µM*,-21%
COC(=O)C1=C(C(=O)OC)[C@@H]2N(Cc3ccccc3)c3ccccc3[C@@]23C[C@@H](C(=O)OC)N(S(=O)(=O)c2ccc([N+](=O)[O-])cc2)C3=N1,0%[12.4 µM],10%[21 µM],/,6%[9.22 µM],-2%[12.4 µM],-21%[11.5 µM]
C=C(C)C(=O)Nc1cccc(C2=NOC3(C2)C[C@@H](C(N)=O)N(C(=O)CC(c2ccccc2)c2ccccc2)C3)c1 (some centres not stated),-21%,18µM*,-8%,/,?,?
CC(=O)[C@@H]1[C@@H]2C(=O)N(C3CCCCC3)C(=O)[C@@H]2C2c3ccccc3C=CN21 (some centres not stated),-22%,4%,2%,10%,?,i
O=C(OC1CCOC1=O)c1ccc(Cl)c(S(=O)(=O)N2CCOCC2)c1 (configuration not stated),/,28µM*,0%,/,?,/
CC[C@@H](C(=O)[C@@H](C)[C@@H](O)[C@H](C)CCc1ccc(C)c(O)c1C(=O)O)C1O[C@](CC)(C2CC[C@](O)(CC)[C@H](C)O2)C[C@@H]1C (some centres not stated),-4%,10%,16µM*,/,-2%,-8%
COc1ccc(-c2nn(-c3ccccc3)cc2C=O)cc1[N+](=O)[O-],-11%,-5%,-12%,/,21%,/
NNc1nc2sc3c(c2c(=O)n1Cc1ccccc1)CCC3,-12%,/,-13%,/,-9%,-3%
CN(C)c1ncc2nc(-c3ccccc3)c(=O)n(Cc3ccc(F)cc3)c2n1,-3%,/,-11%,11%,-3%,-10%
C=CCOC(=O)C1(C(NC(=O)OC)c2ccccc2)C(=O)Cc2ccccc21 (configuration not stated),4%,-3%,/,/,2%,0%
CC1(C)CC(=O)c2sc(NC(=O)CCS(=O)(=O)c3ccccc3)nc2C1,-3%,10%,1%,4.5µM*,-8%,-7%
Cc1oc2c(O)c(O)ccc2c(=O)c1-c1ccccc1,-7%,5%,-8%,?,18%,10µM*
Cc1coc2c(C)c3oc(=O)c(CCC(=O)NCCc4ccccc4)c(C)c3cc12,-2%,-2%,-6%,/,/,/
C/C(=N/NC(=O)c1cc2ccccc2cc1O)C1C(=O)c2ccccc2C1=O,28µM*,-8%,-5%[0.501 µM],-3%,?,?
CCOC(=O)N1CCN([N+]([O-])=NOc2cc(O/N=[N+](\[O-])N(CC)CC)c([N+](=O)[O-])cc2[N+](=O)[O-])CC1,-8%,6%,/,/,-7%,10%
O=C(Nc1c(Cl)cc([N+](=O)[O-])cc1Cl)c1cc(Cl)ccc1O,/,4%,/,/,/,/
N#C/C(=C\c1c[nH]c2ccccc12)C(=O)c1ccc(O)c(O)c1,/,17%[56.1 µM],-10%,?,?,11µM*
Cc1cccc(OCC(=O)OC(C)CN2CCCCC2)c1 (configuration not stated),0%,35µM*,-24%,/,8%,/
CCOC(=O)c1cc2c(=O)n3ccccc3nc2n(Cc2ccco2)c1=NC(=O)c1cccc(OC)c1,?,-3%,-10%,-1%[9.22 µM],-9%,-10%
O=C1C2C3C=CC(C3)C2C(=O)N1CNc1ccc(O)cc1 (configuration not stated),25µM*,-4%,0%,18%,?,?
CC(C)Cn1c(N)c(C(=O)CSc2nc3ncc(Cl)cc3[nH]2)c(=O)n(C)c1=O,/,-14%[0.505 µM],2%,/,-6%,/
O=C1/C(=C\c2ccco2)SC(=S)N1Cc1ccccc1,-22%,8%,-5%,?,?,32µM*
CC(=C\c1ccccc1)/C=C1/SC(=S)N(C(C(=O)O)C(C)C)C1=O (configuration not stated),-6%,8%,?,?,-5%,-14%
CNC(=O)[C@H]1O[C@@H](n2cnc3c(N)ncnc32)[C@H](O)[C@H]1O,/,4%[56.1 µM],/,-2%,-1%,i
CC(C)(C)n1ncc2c(=O)n(Cc3ccc([S+](=O)([O-])N4CCOCC4)cc3)cnc21,/,/,/,/,0%,/
O=c1cc2oc3cc(O)c(O)cc3c(-c3ccccc3[N+](=O)[O-])c-2cc1O,0.71µM*,/,-11%,/,0.13µM*,/
O=C(OCC#CCSc1nnc(-c2cccc3ccccc23)o1)c1ccc(Cl)c(C(F)(F)F)c1,/,-3%,/,/,/,/
O=C(CCCN1C(=O)/C(=C\c2ccco2)SC1=S)Nc1ccc2ccccc2c1,-25%,8%,24%,?,-11%,-19%
CCCCC/C=C\C/C=C\CCCCCCCCCC(=O)NC(C)C(=O)O (configuration not stated),1%,4%,/,/,-2%,i
CCOc1ccc(-c2nc(SCC(=O)c3ccccc3)n[nH]2)cc1,-5%,7%,-10%,/,/,/
